The list is not random: actives were taken first. Their share in the collection is about 0.81%.
NCOA2 inhibitor – inhibits human steroid receptor coactivator 2; AID 651957; 370,000 tested, 0.17% active; HEK293 GAL4-SRC2 luciferase reporter, luminescence; inhibition, % at 9 µM; Q15596;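 active = inhibition above the mean inhibition of all tested compounds plus 3 SD, set per campaign, cut at about 52% in these data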
NR2F2 inh – inhibitors of human COUP-TFII (NR2F2). P24468. HEK293T NGFI-A luciferase reporter, luminescence. inhibition, % at 8.6 µM. 370,000 tested, 0.7% active. AID 686940;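 active = inhibition above a per-plate cutoff, mean inhibition of test wells between control levels plus 3 SD, cut at about 38% in these data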;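 note: cells cotransfected with COUP-TFII expression vector driving the NGFI-A reporter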
NR5A2 inv ag – suppresses constitutive activity of human LRH-1. O00482. HEK293T StAR-luciferase reporter, LRH-1 transfected, 24 h. AID 602396. inhibition, % at 3.6 µM. 360,000 tested, 0.13% active;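 active = inhibition above the mean inhibition of all tested compounds plus 3 SD, cut at about 73% in these data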
Target sequence (O00482 whole entry, looked up): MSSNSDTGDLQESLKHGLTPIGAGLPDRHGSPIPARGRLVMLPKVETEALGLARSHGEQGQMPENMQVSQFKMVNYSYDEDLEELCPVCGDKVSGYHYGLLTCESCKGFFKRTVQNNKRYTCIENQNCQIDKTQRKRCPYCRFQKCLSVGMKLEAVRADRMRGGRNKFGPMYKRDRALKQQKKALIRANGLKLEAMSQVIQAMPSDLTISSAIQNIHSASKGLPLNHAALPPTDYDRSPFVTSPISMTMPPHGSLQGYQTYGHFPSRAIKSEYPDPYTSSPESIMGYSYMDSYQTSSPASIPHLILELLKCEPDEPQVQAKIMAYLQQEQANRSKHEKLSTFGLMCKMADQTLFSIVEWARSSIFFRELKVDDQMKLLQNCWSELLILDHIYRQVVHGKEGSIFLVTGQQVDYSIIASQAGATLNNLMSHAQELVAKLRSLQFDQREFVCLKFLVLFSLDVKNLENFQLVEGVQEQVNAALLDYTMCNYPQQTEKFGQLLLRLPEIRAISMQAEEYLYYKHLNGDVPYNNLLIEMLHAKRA
SRC1 inh – inhibitors of human steroid receptor coactivator 1 (SRC1); Q15788; HEK293 GAL4-SRC1 luciferase reporter, luminescence; inhibition, % at 3.6 µM; 360,000 tested, 0.12% active; AID 588354;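 active = inhibition above the campaign mean plus 3 SD, with each screening campaign given its own cutoff, cut at about 60% in these data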
SRC3 inh – inhibits human SRC3 coactivator; Q9Y6Q9; HEK293 GAL4-SRC3 luciferase reporter, luminescence; inhibition, % at 3.6 µM; 360,000 tested, 0.17% active; AID 588352;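 active = inhibition above a per-campaign cutoff, the mean of all compounds plus 3 SD, cut at about 60% in these data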;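 note: higher means less SRC3-driven luciferase light from the GAL4 reporter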
Gal4-VP16 ctr – inhibits VP16 reporter, flagging COUP-TFII antagonist hits. shares compounds with NR2F2 inh. HEK293 Gal4-VP16 luciferase reporter, luminescence. inhibition, % at 8.5 µM. 2,500 tested, 25% active. AID 687007; in the data active = inhibition above about 13%
NR2F2 inh conf – confirmation of human COUP-TFII (NR2F2) inhibitors; HEK293 NGFI-A luciferase reporter, luminescence; 2,500 tested, 45% active; inhibition, % at 8.5 µM; shares compounds with NR2F2 inh;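 active = mean inhibition over three repeats above a set limit taken from the earlier primary screen, cut at about 38% in these data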
Large screens that a line does not name were inactive (follow-up assays come after a bar, where shown); ! = a repeat was not active.

Cc1cc(C)n2c(Nc3ccc4c(c3)OCCO4)c(-c3ccc(C)o3)nc2n1	none
CCN(C(=O)c1cnc(N2CCN(c3ncccn3)CC2)c2ccccc12)c1cccc(Cl)c1	NR2F2 inh 49.8 | Gal4-VP16 ctr inactive | NR2F2 inh conf inactive
Cc1ccc(C)c(NC(=O)CN(C)C(=O)c2cccc(S(=O)(=O)N3CCN(Cc4ccccc4)CC3)c2)c1	NR2F2 inh 45 | Gal4-VP16 ctr inactive | NR2F2 inh conf inactive
C#CC[N+](C)(C)CCCCCCCCCC	NR2F2 inh 47 | Gal4-VP16 ctr inactive | NR2F2 inh conf inactive
COc1ccc(CCNc2nc(C)nc3c2oc2ccccc23)cc1OC	NR2F2 inh 40 | Gal4-VP16 ctr inactive | NR2F2 inh conf inactive
COC(=O)c1cccc2c1NC(=O)C2=O	none
Cc1ccc(N/C(N)=N/c2nc3c(c(=O)[nH]2)CCCC3)c(C)c1	none
COCCNc1nc2c(c(=O)n(C)c(=O)n2C)n1Cc1cccc(C)c1	none
CCCCCn1ccc(=N)cc1	none
COc1ccc(NC(=O)C2(C)Cc3c(-c4ccccc4)ccnc3O2)cn1 (centres undefined)	none
C/C(=N/NC(=O)CN(c1ccccc1)S(=O)(=O)c1ccccc1)c1ccccc1O	NR2F2 inh 41.0 | Gal4-VP16 ctr inactive | NR2F2 inh conf inactive
O=C(Nc1nc(-c2ccc(S(=O)(=O)N3CCOCC3)cc2)cs1)c1ccccc1	NR2F2 inh 67.7 | Gal4-VP16 ctr 18.1! | NR2F2 inh conf 37.5
Cc1nn(C)cc1C(C)NC(=O)c1cc(COc2cccc3cnccc23)on1 (centres undefined)	NR2F2 inh 38 | Gal4-VP16 ctr inactive | NR2F2 inh conf inactive
CN(CCOc1ccc(-c2ccn(S(=O)(=O)c3c(Cl)cccc3Cl)n2)cc1)c1ccccn1	none
O=C(N/N=C/c1ccccc1Br)c1ccc(CSc2cccc3cccnc23)cc1	none
CCOc1ccc(C2=[N+]([O-])C(C)(C)N(O)C2(C)C)cc1	none
Cc1ccc(S(=O)(=O)N(C)c2ccc(OCC(=O)Nc3nc4ccccc4s3)cc2)cc1	NR2F2 inh 39 | Gal4-VP16 ctr inactive | NR2F2 inh conf inactive
Cc1ccc(S(=O)(=O)N2CCOC2CNC(=O)C(=O)NCc2ccccc2)cc1 (centres undefined)	none
CC1CCCCC12NC(=O)N(CC(=O)NCc1ccc3c(c1)OCO3)C2=O (centres undefined)	none
CS(=O)(=O)N1CCN(C(=O)Cc2ccc([N+](=O)[O-])cc2)CC1	none
O=C(c1ccccc1)N1CCN(c2ncnc3sc4c(c23)CCC4)CC1	NR2F2 inh 40.0 | Gal4-VP16 ctr inactive | NR2F2 inh conf inactive
O=C(CSC1CC(=O)N(CCc2ccccc2)C1=O)Nc1cccc(Cl)c1 (centres undefined)	none
Cc1cc(C(=O)COC(=O)c2ccc3c(c2)OCO3)c(C)n1Cc1cccs1	none
COc1ccc(NC(=O)N/C=C/c2ccccc2)cc1	none
COc1ccc(NC(=O)c2cc3c(Cl)nc4ccccc4c3s2)c(OC)c1	none
C[C@@H]1C(=O)O[C@@H]2[C@H](O)C34[C@H]5C[C@@H](C(C)(C)C)C36[C@H](OC(=O)[C@@H]6O)OC4(C(=O)O5)[C@@]12O (some centres undefined)	none
Cc1nc2sc(C(N)=O)c(N)c2c2c1CCCC2	NR2F2 inh 50.6 | Gal4-VP16 ctr inactive | NR2F2 inh conf inactive
CCN1/C(=C/c2ccc3cc(C)ccc3[n+]2CC)Sc2ccc3sccc3c21	none (no result: NCOA2 inhibitor, NR2F2 inh)
COC(=O)CCn1nnc(-c2ccc(C(C)C)cc2)n1	NCOA2 inhibitor 85.7, NR2F2 inh 86.1 | Gal4-VP16 ctr 83.1 | NR2F2 inh conf 86.6
Cc1ccc(S(=O)(=O)/N=C2\C=C(Nc3cccc(C(=O)O)c3)C(=O)c3ccccc32)cc1	none
N#C/C(=C(/O)COC(=O)CSc1ccc(Cl)cc1)c1nc2ccccc2[nH]1	none
O=C(Nc1nccs1)C1CCN(S(=O)(=O)c2cccs2)CC1	none
COc1ccc(NS(=O)(=O)c2cccc(C(=O)OCC(=O)N3CCN(c4ccc(OC)cc4)CC3)c2)cc1	NR2F2 inh 39.4 | Gal4-VP16 ctr inactive | NR2F2 inh conf inactive
O=C(Nc1ccc(OC(F)F)c(Cl)c1)Nc1ccc2c(c1)OCO2	none
CN(C)c1ccc(Nc2nc(N)c3ccccc3n2)cc1	none
Cc1cc(C)cc(C(=O)OCCN2CCN(C3CN(Cc4cn(Cc5ccccc5F)nn4)S(=O)(=O)C3)CC2)c1 (centres undefined)	NR2F2 inh 48.5 (no result: NR5A2 inv ag, SRC1 inh, SRC3 inh) | Gal4-VP16 ctr inactive | NR2F2 inh conf inactive
COc1ccc(-c2sc3ccc(N4CCOCC4)cc3c2C#CC(C)(C)O)cc1	none
Cc1ccccc1C(=O)N1CCN(c2ccc(NC(=O)CSc3ccc(Cl)cc3)cc2)CC1	NR2F2 inh 53.8 | Gal4-VP16 ctr inactive | NR2F2 inh conf 56.9
Cc1cc([N+](=O)[O-])nn1CC(=O)Nc1ccccn1	none
CC(C)(C)c1ccc(C(=O)N2CCCCCC2=O)cc1	NCOA2 inhibitor 86.9, NR2F2 inh 85.8 | Gal4-VP16 ctr 80.6 | NR2F2 inh conf 76.4
Cc1ccc(-c2nn3c(C)nnc3s2)cc1NC(=O)c1ccc(-c2ccc(Cl)cc2Cl)o1	none
COc1ccc(NC(=O)c2cc(CC(C)C)nc3ccccc23)cc1	NR2F2 inh 42.5 | Gal4-VP16 ctr inactive | NR2F2 inh conf inactive
CN(CCc1ccccc1)C(=O)c1ccc(NC(=O)Cc2ccc(NC(=O)C3CCCN(C(=O)CCc4ccccc4)C3)cc2)cc1 (centres undefined)	NR2F2 inh 72.7 | Gal4-VP16 ctr inactive | NR2F2 inh conf 71.5
O=C(Nc1ccc(S(=O)(=O)Nc2ccccc2)cc1)c1ccc(CN2CCOCC2)cc1	NR2F2 inh 69 | Gal4-VP16 ctr inactive | NR2F2 inh conf inactive
O=C(NC1=NCCS1)C1COc2ccccc2O1 (centres undefined)	NCOA2 inhibitor 57.4, NR2F2 inh 48.8 | Gal4-VP16 ctr 18.6 | NR2F2 inh conf 49.2
COc1ccccc1N(C)S(=O)(=O)c1ccc(C(=O)Nc2cccc(S(=O)(=O)N3CCOCC3)c2)cc1	NR2F2 inh 50 | Gal4-VP16 ctr inactive | NR2F2 inh conf inactive
Cc1ccc(/C=C2/Sc3ccccc3N(CC(=O)NCC3CCCO3)C2=O)cc1 (centres undefined)	none (no result: NCOA2 inhibitor, NR2F2 inh)
Cc1cccc(Cn2c(NCCO)nc3c2c(=O)n(C)c(=O)n3C)c1	NR2F2 inh 51.8 | Gal4-VP16 ctr inactive | NR2F2 inh conf inactive
CCC(CC)c1nnc(NC(=O)CCCN2C(=O)c3ccccc3C2=O)s1	none
COc1ccc(CCNc2ncnc3c2oc2ccccc23)cc1OC	NR2F2 inh 76 | Gal4-VP16 ctr inactive | NR2F2 inh conf 73
OC1(Cc2ccccc2)CCN(c2ncnc3sccc23)CC1	NR2F2 inh 71.0 (no result: NCOA2 inhibitor, NR5A2 inv ag, SRC1 inh, SRC3 inh) | Gal4-VP16 ctr inactive | NR2F2 inh conf 61.7

Screening results as filed in PubChem BioAssay.
